In all, about 33,000 sequences were measured (“E-score (-0.5 to 0.5)”: median about -0.054, highest 2% from about 0.35 on). Shown is part of a subset that was picked to be rich in the highest values.
Each sequence was assayed against T1, Stb5 (UniProt P38699) (assay: PBM E-score (8-mer binding enrichment) (E-score (-0.5 to 0.5)); higher = stronger / more preferred TF binding). Conditions: protein concentration: 200 nM; construct: GST-full length.
T1 sequence: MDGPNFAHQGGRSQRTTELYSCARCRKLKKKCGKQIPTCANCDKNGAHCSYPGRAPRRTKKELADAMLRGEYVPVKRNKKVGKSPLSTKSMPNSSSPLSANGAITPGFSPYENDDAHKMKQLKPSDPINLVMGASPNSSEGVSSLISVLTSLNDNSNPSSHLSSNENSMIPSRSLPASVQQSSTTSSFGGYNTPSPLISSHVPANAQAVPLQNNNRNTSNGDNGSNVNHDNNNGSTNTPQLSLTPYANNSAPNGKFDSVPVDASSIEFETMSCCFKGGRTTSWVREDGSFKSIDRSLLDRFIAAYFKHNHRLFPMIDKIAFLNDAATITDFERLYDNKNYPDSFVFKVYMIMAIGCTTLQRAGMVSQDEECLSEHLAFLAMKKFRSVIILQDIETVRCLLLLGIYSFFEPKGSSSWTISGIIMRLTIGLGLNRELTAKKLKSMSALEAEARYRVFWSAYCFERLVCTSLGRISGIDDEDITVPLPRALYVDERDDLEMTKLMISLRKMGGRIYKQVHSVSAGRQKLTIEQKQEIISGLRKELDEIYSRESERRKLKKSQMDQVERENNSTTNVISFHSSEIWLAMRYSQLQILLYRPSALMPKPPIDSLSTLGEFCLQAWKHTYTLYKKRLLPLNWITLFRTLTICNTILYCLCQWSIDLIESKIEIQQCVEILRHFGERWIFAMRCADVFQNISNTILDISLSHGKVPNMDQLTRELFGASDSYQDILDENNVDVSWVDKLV
Experimental: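 Universal 'all 10-mer' protein binding microarrays (Agilent AMADID 015681) probed with GST-tagged S. cerevisiae TFs (full-length or DBD) made by in vitro transcription/translation (PURExpress), about 100-200 nM. Bound TF was detected with fluorescent anti-GST. Each ungapped 8-mer (which stands for itself and its reverse complement) is scored by the PBM enrichment score (E-score), a modified Wilcoxon-Mann-Whitney statistic from -0.5 to +0.5, computed with the Universal PBM Analysis Suite. Scale: above 0.35 generally sequence-specific binding.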

Row | Sequence | PBM E-score
1 | CTGAAATA | -0.0506
2 | CCACCGCG | 0.3
3 | GACCGACA | 0.341
4 | CCACTACG | -0.0468
5 | ATGGTCAG | -0.183
6 | CCCCCCGA | 0.14
7 | GGGGCGGA | 0.293
8 | AGCGGACC | 0.359
9 | CGGACCCA | 0.381
10 | CCTTTGCG | 0.03
11 | AACGGTGA | 0.355
12 | AACCGTCG | 0.212
13 | AGGTGTTA | 0.381
14 | CTACGAGA | -0.102
15 | CGCACTTA | 0.368
16 | AAGCCTCT | -0.318
17 | GTTAACCA | -0.181
18 | TACTCCGA | 0.234
19 | AGTCGAAT | -0.199
20 | GGTCGGTA | 0.319
21 | AATCTCCC | -0.0498
22 | GCACGGGC | 0.2

Row | Sequence | PBM E-score
23 | ATAAGCCC | 0.406
24 | CGGACGTA | 0.407
25 | CGGGAGGC | -0.136
26 | CATCGCTC | -0.00533
27 | AGCCCGCC | 0.359
28 | TCCACCGA | 0.176
29 | CGGAAGTA | 0.352
30 | ATCCGCCC | 0.218
31 | AACACCGA | 0.479
32 | TAGCAGCA | -0.233
33 | CTAAAGGA | 0.0339
34 | AGTCCGCA | 0.323
35 | AGCACCAC | -0.0526
36 | AGCACCGG | 0.421
37 | TAGCTTCA | -0.214
38 | AGACACCA | -0.13
39 | AAGACCAG | -0.107
40 | AAACCCGA | 0.395
41 | TGTCCCAA | -0.0294
42 | CTGACCAA | -0.176
43 | ATGCTAAC | -0.0894
44 | TCTGGGCA | 0.115

Row | Sequence | PBM E-score
45 | GGCCCCGA | 0.23
46 | GTGGGTTA | -0.0789
47 | CGGTTTAA | 0.155
48 | ATTCCGGA | 0.115
49 | CACCGCTC | 0.402
50 | ACAGACGT | -0.141
51 | ATTCAGCC | -0.129
52 | AACGTCCA | -0.0958
53 | CTCGCCGC | 0.0978
54 | ATGACCGA | 0.31
55 | AGAAGCCT | -0.0816
56 | ATGCCCGG | 0.318
57 | AAGTTGGT | -0.133
58 | AAGGCCTG | -0.0882
59 | CAGCGCAA | -0.0211
60 | CGGCAGTC | 0.11
61 | GAACCGAC | 0.225
62 | GACCAAAC | -0.0734
63 | AACCGCCG | 0.362
64 | CGGAACTC | 0.0793
65 | ATCGGTGG | 0.276
66 | CCCGCCCC | 0.361

Row | Sequence | PBM E-score
67 | ACCGCCAC | 0.316
68 | CACTGTCA | -0.352
69 | CCGCCGCA | 0.301
70 | CAACCCCA | -0.221
71 | ATACCTCG | -0.173
72 | TACTAGCA | -0.277
73 | CCCCGACA | 0.412
74 | GAAAACCC | 0.278
75 | CATGCCCG | 0.122
76 | CCTTGGTA | 0.0875
77 | AGAGATAT | -0.194
78 | ACGCGGCA | 0.189
79 | CACCGCGA | 0.37
80 | ACCGGCGC | 0.336
81 | CATACCGG | 0.193
82 | CTCCGGAG | 0.283
83 | ACGGTGCG | 0.281
84 | CGACGGAG | 0.339
85 | CGAGACTA | -0.0587
86 | GATGAGAC | -0.136
